Assay outcomes deposited in PubChem BioAssay by several laboratories.
Abs 340nm – absorbance at 340 nm; 65,000 tested, under 10 active; compound absorbance at 340 nm, fold over control; fold change at 10 µM;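 active means at 10 µM dose, initial 340 nm absorbance at least 2 fold that of control wells; inactive means change under 2 fold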;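 further: initial absorbance extrapolated from kinetic A340 decline of NADH oxidation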
WNV NS2B-NS3 inh – inhibitors of West Nile virus NS2B-NS3 protease. WNV NS2B-NS3 protease, fluorogenic substrate Ex360/Em465; active compounds read low. hit rate 0.18% among 65,000. z-score (concentration not given with the values). AID 577. P06935; in the data active means z-score below about -3
Target sequence (P06935 1371-1501 limits assumed): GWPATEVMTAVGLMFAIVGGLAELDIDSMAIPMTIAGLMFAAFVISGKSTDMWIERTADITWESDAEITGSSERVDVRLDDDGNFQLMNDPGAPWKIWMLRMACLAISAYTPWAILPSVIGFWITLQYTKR
Target sequence (P06935 1502-1679 limits assumed): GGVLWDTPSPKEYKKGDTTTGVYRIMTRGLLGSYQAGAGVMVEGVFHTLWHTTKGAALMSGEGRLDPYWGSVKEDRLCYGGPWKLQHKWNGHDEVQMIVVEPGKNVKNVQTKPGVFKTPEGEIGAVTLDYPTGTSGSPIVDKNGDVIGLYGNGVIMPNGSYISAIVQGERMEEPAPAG
Autofluor 339 – intrinsic fluorescence of library compounds, ex339/em460 – biochemical, MLSMR library, data from DPM-DC assay, artefact control, profiling panel | compound autofluorescence, ex339/em460 nm, NADH buffer; active compounds read high; 1 = no-compound wells, NADH background | AID 709 | fluorescence fold increase at 10 µM | hit rate 5.5% among 65,000;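 active means at 10 µM, mean starting fluorescence two-fold or more over control wells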;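 further: signal is the first read of a kinetic run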
BAP1 block – inhibitors of human BAP1 deubiquitinase. AID 436. hit rate 0.48% among 72,000. Q92560. recombinant BAP1, Ub-AMC hydrolysis fluorescence kinetic; active compounds read low. calls only at 20 µM;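 active means activity remaining at or below 50% of control, provided the compound also passes the data quality filters; inactive means the rest, including low values that fail the filters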;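 further: 100% = DMSO wells rate and 0% = substrate alone blank rate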
M1 agonist – agonists of M1 muscarinic receptor; B-score at 10 µM; CHO-M1 cells, Fluo-4 calcium fluorescence, agonist mode; active compounds read high; AID 626; hit rate 3% among 64,000;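 active means fluorescence rise, raw or as B-score row- and column-corrected plate score, outside the 99.7% band of its plate's samples, either direction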
M1 antagonist – M1 muscarinic receptor (rat) antagonism. P08482. CHO-M1 cells, Fluo-4 calcium, ACh EC80 antagonist mode; active compounds read low. B-score at 10 µM. hit rate 3.4% among 64,000. AID 628;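 active means calcium fluorescence response, raw or row-and-column corrected B-score, differing from the plate sample mean either way at a set confidence level, mostly lower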
* = called active by the depositor; i = inactive; . = no result shown; + = active, no number. Shown are actives, neighbours in structure and some others; about 9.7% of the full set was active somewhere.

SMILES	Abs 340nm	WNV NS2B-NS3 inh	Autofluor 339	BAP1 block	M1 agonist	M1 antagonist
CC(C)(O)C#Cc1ccc(C(=O)N2CCN(C(c3ccccc3)c3ccccc3)CC2)cc1	.	.	.	i	.	.
Cc1ccccc1Cn1nc(C)c(NC(=O)c2cc3nc(-c4ccco4)cc(C(F)(F)F)n3n2)c1C	1.1	-0.55	1.8	i	2.4	-0.38
COC(=O)c1oc2ccc(Br)cc2c1NC(=O)c1ccccc1	1.1	0.12	3.2*	i	-0.09	1.3
COc1ccc(OC)c(NC2OC(=O)c3c2ccc(OC)c3OC)c1 (stereo not given)	.	.	.	i	.	.
COc1ccc(-n2nc3c(c2NC(=O)c2c(OC)cccc2OC)CSC3)cc1	.	.	.	i	.	.
COC(=O)Nc1sc2c(c1C(=O)NCc1ccco1)CCCC2	1	-0.55	1.1	.	-0.62	0.16
O=C(Nc1ccc(N2CCOCC2)cc1)c1ccccc1Br	.	.	.	i	.	.
COc1cccc(C2C(N3C(=O)c4ccccc4C3=O)C(=O)N2c2ccc(C)cc2C)c1 (stereo not given)	.	.	.	i	.	.
Cc1ccc2nc3c(cc(C#N)c(=O)n3-c3nccs3)c(=O)n2c1	1.1	4.5	3.8*	i	.	.
O=C(Nc1cccc2ccccc12)c1cc2ccccc2o1	.	.	.	i	.	.
C#CCOC(=O)c1ccccc1C(=O)n1nnc2ccccc21	1	-0.66	1.1	i	-2.3*	0.34
O=C(NC1CCCCC1)N(CCN1CCOCC1)Cc1cc2cc3c(cc2[nH]c1=O)OCCO3	1.1	0.75	4.4*	i	0.49	1.1
CCOc1ccc2[nH]c(C)c(CN3CCCCC3)c(=O)c2c1	1.1	1.3	3*	i	-0.18	0.83
COc1cccc(NC(=O)c2oc3ccccc3c2NC(=O)c2ccc3c(c2)OCO3)c1	1.1	0.59	2.6*	.	-0.31	0.17
CCCNC(=O)c1cc2nc(-c3ccccc3)cc(-c3ccccc3)n2n1	.	.	.	i	.	.
COc1ccc(CCNc2oc(-c3ccco3)nc2C#N)cc1	1	-0.41	2.4*	i	0.25	-0.25
CN(C)C(=O)c1c(-c2ccccc2)oc2ccc(O)cc12	1.1	-0.25	2.2*	.	0.14	0.74
CC(C)n1c2ccccc2c2nc3ccccc3nc21	1.1	-1.1	2.7*	i	0.1	0.079
COc1ccc2[nH]c(C)c(CN3CCCC(C)C3)c(=O)c2c1 (stereo not given)	0.98	1.1	2.1*	i	-0.017	0.003
Cc1ccc(S(=O)(=O)N2CCCN(S(=O)(=O)c3ccc(C)cc3)CC2)cc1	1	0.14	1.1	i	0.48	-0.037
COc1ccc(CCn2c(=N)c(C#N)cc3c(=O)n4ccccc4nc32)cc1	1	0.09	1.3	i	-1.6	-0.5
O=c1oc2ccccc2c(O)c1CN1CCCCC1	1	0.25	1.1	i	0.13	-0.012
Cc1ccc2cc3cc(C(=O)NCc4ccc5c(c4)OCO5)oc3nc2c1	1.1	-0.7	5.2*	.	-0.56	0.96
O=S1(=O)N=C(N2CCCc3ccccc32)c2ccccc21	1.1	-0.75	1.1	i	-0.43	-0.35
COC(=O)[C@@H](NC(=O)Nc1ccccc1F)C(C)C	1	-1.7	1.1	i	1.5	1.6*
SMILES	Abs 340nm	WNV NS2B-NS3 inh	Autofluor 339	BAP1 block	M1 agonist	M1 antagonist
CSc1ccc(-c2cc(=O)c3ccccc3o2)cc1	1.1	6.5	2.9*	i	0.71	0.55
Cc1ccc(C)c(NC(=O)C(CC(=O)O)Cc2ccccc2)c1 (stereo not given)	.	.	.	i	.	.
CCOC(=O)CCSCC(=O)Nc1cc(C)on1	1.1	-0.03	1.1	i	-0.64	-0.28
Cc1ccc(C(=O)COC(=O)c2ccccc2Sc2ccc([N+](=O)[O-])cc2)cc1	.	.	.	i	.	.
CC1Cc2ccccc2N1c1ncnc2c1nnn2Cc1ccccc1 (stereo not given)	1.1	-1.1	2.6*	.	0.76	0.0024
CCn1c(=O)c2cc(C(=O)N3CCN(C(=O)c4ccco4)CC3)sc2c2ccccc21	1.1	-0.97	2.1*	+	5.2*	-1.4
Cc1ccnc2ccc(-c3nc4ccccc4o3)cc12	1	0.45	5*	i	-0.034	0.13
Cc1c(NC(=O)C(C)N2CC(C)OC(C)C2)c(=O)n(-c2ccccc2)n1C (stereo not given)	0.99	-2.6	1.1	i	-0.082	1.8*
Nc1c(C(=O)CCC(=O)O)oc2ccc(Cl)cc12	1.1	-0.63	1.6	i	-0.91	-1
